Many of the other results were omitted from the sample, so hits are more common in it than they were.
mHTT-CaM PPI inh: inhibitors of human mutant huntingtin-calmodulin interaction | inhibition, % at 15 µM | P42858 | AlphaScreen His-mHTT/GST-CaM binding, luminescence | hit rate 3.6% among 190,000;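 further: 0% = both proteins with DMSO and 100% = one protein alone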
Pf apPOL block: Pf-apPOL DNA polymerase inhibition. Recombinant Pf-apPOL, molecular beacon fluorescence, 1.5 h. AID 1794808. inhibition, % at 10 µM. hit rate 0.25% among 210,000
Starred values were filed as active, the others as inactive. No stated cut-off is given here; in the data, active means inhibition above about 50%; inactive means the rest.

Screening COc1ccc(CNC(=O)NCC2CN(c3ccc(F)cc3)C(=O)O2)cc1OC (stereo unspecified) returned mHTT-CaM PPI inh -8.6 and Pf apPOL block 0.4.
For Cc1cc(C)n(CCNC(=O)c2cc(-c3ccco3)on2)n1 the results were mHTT-CaM PPI inh -0.3 and Pf apPOL block 5.8.
Screening COc1ccc(Br)cc1/C=C1/SC(=Nc2ccccc2)NC1=O returned mHTT-CaM PPI inh 19.0 and Pf apPOL block -2.9.
`CN(C)C(CNC(=O)C(=O)Nc1nccs1)c1cccs1` (stereo unspecified) gave mHTT-CaM PPI inh -1.3 and Pf apPOL block -5.4.
`COCCNC(=O)C(C)NC(=O)c1ccc(Cl)cc1Cl` (stereo unspecified) gave Pf apPOL block -1.2.
Screening Cc1ccc(C)c(N2CCN(C(=O)c3ccc(-c4cccnc4)nc3)CC2)c1 returned mHTT-CaM PPI inh 64.1* and Pf apPOL block 2.5.
Screening O=C(NC1CC1)c1ccc(OCC2CCCN(C(=O)c3ccc(F)c(F)c3)C2)cc1 (stereo unspecified) returned mHTT-CaM PPI inh 2.3 and Pf apPOL block -3.5.
COc1ccc2c(c1)NC(C)(C)C=C2C was read as mHTT-CaM PPI inh 17.9.
Screening CCC(C)NC(=O)C1COC2(CCC(C)CC2)N1C(=O)c1ccc(F)cc1F (stereo unspecified) returned mHTT-CaM PPI inh -2.2 and Pf apPOL block -4.7.
Screening CC(C)Cc1ccc(CN2C(C(C)C)C(=O)N(Cc3cn(CCC4OCCO4)nn3)CCS2(=O)=O)cc1 (stereo unspecified) returned mHTT-CaM PPI inh 7.8 and Pf apPOL block -8.0.
For C=CCSc1sc2c(=O)[nH]c(=O)[nH]c2c1C#N the results were mHTT-CaM PPI inh -3.9.
`Cc1cc2[nH]c3c(c2cc1C)CC(NC(=O)C1CCCC1)CC3` (stereo unspecified) gave mHTT-CaM PPI inh 44.8 and Pf apPOL block 38.8.
`O=C(C1CN(S(=O)(=O)c2ccccc2)CC12CCCCC2)N1CCCC1` (stereo unspecified) gave mHTT-CaM PPI inh -4.0 and Pf apPOL block -4.2.
Screening COc1cc(OC)c2ccc(=O)oc2c1C(CCN1CCCC(C)C1)c1ccc(N(C)C)cc1 (stereo unspecified) returned mHTT-CaM PPI inh 54.1* and Pf apPOL block -1.1.
Screening COc1ccc(CCNC(C)=O)cc1 returned mHTT-CaM PPI inh -5.8 and Pf apPOL block -0.2.
Screening Cc1ccc(CN2CCc3c(cc(C(=O)NCc4ccco4)n3C)C2)cc1 returned mHTT-CaM PPI inh 62.3* and Pf apPOL block 0.6.
Screening COc1ccc(C(NC(=O)CCc2ccccc2)c2ccc3cccnc3c2O)cc1OC (stereo unspecified) returned mHTT-CaM PPI inh 100.0* and Pf apPOL block -3.5.
Screening N#Cc1ccc([N+](=O)[O-])s1 returned Pf apPOL block 2.1.
Cc1ccc(C(NC(=O)C(C)C)c2cc(Cl)c3cccnc3c2O)cc1 (stereo unspecified) was read as mHTT-CaM PPI inh 24.0 and Pf apPOL block -9.8.
Screening O=C(Nc1nc(-c2ccccn2)cs1)c1ccc(Br)s1 returned mHTT-CaM PPI inh 100.0* and Pf apPOL block -1.4.
For c1ccc2c(c1)nnn2CN1CCN(c2ccc3c(c2)OCO3)CC1 the results were mHTT-CaM PPI inh -7.3.
O=C(O)c1[nH]c2ccccc2c1CC(=O)N1CCN(c2ccc([N+](=O)[O-])cc2)CC1 was read as mHTT-CaM PPI inh 7.0 and Pf apPOL block -3.1.
O=C(O)CC1Nc2ccccc2NC1=O (stereo unspecified) was read as mHTT-CaM PPI inh 3.9 and Pf apPOL block 1.6.
CN1CCN(C(=O)c2csc(N3CCN(c4ccccc4F)CC3)n2)CC1 was read as mHTT-CaM PPI inh 27.3 and Pf apPOL block -3.4.
For O=C(Nc1cc(Cl)cc(Cl)c1)c1ccc(F)c(S(=O)(=O)NC2CCCC2)c1 the results were mHTT-CaM PPI inh 54.0* and Pf apPOL block 30.8.
CC(C)CCNC(=O)CCC(=O)N1CCCn2nc(-c3cccn3C)cc21 was read as mHTT-CaM PPI inh 19.4 and Pf apPOL block -3.1.
For COc1ccccc1C1C=C(c2ccc(Br)cc2)Nc2ncnn21 (stereo unspecified) the results were mHTT-CaM PPI inh 41.0 and Pf apPOL block -7.5.
Screening CS(=O)(=O)N(CC(=O)NC1CCCC1)c1cc(C(F)(F)F)ccc1Cl returned mHTT-CaM PPI inh -3.0 and Pf apPOL block -8.8.
For Cc1ccc2ccc(C(Nc3ccccn3)c3ccc(N(C)C)cc3)c(O)c2n1 (stereo unspecified) the results were mHTT-CaM PPI inh 100.0* and Pf apPOL block 3.6.
Screening COc1ccc(C(CC(=O)NCc2cccnc2)NS(=O)(=O)c2ccc(C)cc2)cc1 (stereo unspecified) returned mHTT-CaM PPI inh 6.0 and Pf apPOL block -5.8.
CCC12CN3CC(CC)(CN(C1)C3c1ccc(C(C)C)cc1)C2O (stereo unspecified) was read as mHTT-CaM PPI inh 12.2 and Pf apPOL block -3.2.
`O=C1[C@H](Cc2ccccc2)NC/C=C\C[C@H](c2ccc(Cl)cc2)N1Cc1ccccc1` gave mHTT-CaM PPI inh 81.6* and Pf apPOL block -1.0.
Cc1ccc(C)c(C2=NC3(CCN(C)CC3)NC(c3cc(Cl)ccc3O)C2)c1 (stereo unspecified) was read as mHTT-CaM PPI inh 98.2* and Pf apPOL block 1.1.
COc1ccccc1C1CC(c2ccc(C)c(C)c2)=NN1C(=O)CN(C)C(C)=O (stereo unspecified) was read as mHTT-CaM PPI inh 65.6* and Pf apPOL block -4.9.
For C/C(=C\C(=O)c1ccc(Cl)cc1)Nc1cccc(O)c1 the results were mHTT-CaM PPI inh 30.9 and Pf apPOL block -3.6.
For COc1cc(/C=C2/SC(=N)NC2=O)ccc1OCc1ccc([N+](=O)[O-])cc1 the results were mHTT-CaM PPI inh 20.0 and Pf apPOL block -3.7.
OC(COCC12CC3CC(CC(C3)C1)C2)CN1CCN(c2ccccc2F)CC1 (stereo unspecified) was read as mHTT-CaM PPI inh 32.6 and Pf apPOL block -4.1.
`CC(=O)c1cccc(Nc2nc(-c3ccccc3)cs2)c1` gave mHTT-CaM PPI inh 22.1 and Pf apPOL block -3.1.
CC(NC(=O)c1cn2ccncc2n1)c1ccc(F)cc1 (stereo unspecified) was read as mHTT-CaM PPI inh -4.9 and Pf apPOL block -2.4.
`CCC(=O)NC(c1ccc(C)cc1)c1cc([N+](=O)[O-])c2cccnc2c1O` (stereo unspecified) gave mHTT-CaM PPI inh 100.0* and Pf apPOL block -5.3.
For COc1ccc(-c2cc(C(F)(F)F)n3nc(C(=O)O)c(Br)c3n2)cc1 the results were mHTT-CaM PPI inh 65.0* and Pf apPOL block -0.7.
CSC[C@H]1CN(CCc2ccccc2)C(=O)[C@@H]1CC(=O)Nc1ccc(Br)cc1 was read as mHTT-CaM PPI inh 63.0* and Pf apPOL block -4.2.
`Cc1ccc(C2C(C#N)=C(N)Oc3c2sc2ccccc32)o1` (stereo unspecified) gave mHTT-CaM PPI inh 86.0* and Pf apPOL block 7.0.
Cc1cccc(Nc2nc(-c3ccccn3)cs2)c1 was read as mHTT-CaM PPI inh 97.0* and Pf apPOL block -1.0.
For Cc1ccc(NC(=O)CCCn2nc(C)c([N+](=O)[O-])c2C)cc1C the results were mHTT-CaM PPI inh 2.0 and Pf apPOL block -12.3.
`NS(=O)(=O)c1cccc(NS(=O)(=O)c2ccccc2)c1` gave Pf apPOL block 18.5.
For COC(=O)C1(C(F)(F)F)N=C2Sc3ccccc3N2C(=O)N1 (stereo unspecified) the results were mHTT-CaM PPI inh 0.7.
`Cc1c(C)n(CC(O)CNCCCO)c2ccccc12` (stereo unspecified) gave mHTT-CaM PPI inh 15.0 and Pf apPOL block 2.8.
